Test results reported in the supplement of paper PMC6555819.

Each sequence was assayed on VDR:RXRa (NR concentration 270 nM, RXRa partner concentration 90 nM) (assay: PBM binding z-score (relative to random genomic background probes); higher = stronger binding; sequences stand for … in GC…GCGATTGACAGCGTAGAATGAAGG).
Description: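 Protein-binding microarray (Agilent 4x180K custom design, double-stranded 60-nt probes: 5' GC cap, 34-nt variable region, 24-nt constant primer region; full probe sequence given). Purified or IVT nuclear receptor:RXRα heterodimers (3:1 NR:RXRα, mostly 270:90 nM) or homodimers were incubated for 1 h in PBS with 2% milk and no ligand, then detected with Alexa488 antibodies. Fluorescence from o1-orientation probes (~5 replicates averaged) was converted to z-scores against 500 random hg19 background probes. Variable regions are seed direct-repeat (DR0–DR5) sites, all their single-nucleotide variants and half-site ablations.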

| Sequence | PBM binding z-score |
| --- | --- |
| TCATATAGGTAAATAGGTGAAAGTCCGTAAGTTA | 1.25 |
| CAGCCTAGGTCAGGGACAGTATAGGAGGAACGTT | 0.484 |
| TCTGCTTGGTCAGTTGGTCAGCTAACGAGCTGCC | -0.451 |
| AGAATGAGGTTAATATCAGGGAAACAGAATACAT | 1.04 |
| TCTACTAGGTCAACGATGGTCAGCTAATCTGCTA | 2.27 |
| ACTAGTTGGTCAGCTGAGGACACACACAATTCGG | 0.506 |
| ATACCAAGGTGATCGCGAGGTCGTTGATACTAAC | 3.37 |
| TCTCGGAGGACACGAAGGTCAGATCTTTCCAGAG | 2.61 |
| AGAATGAGGTTATTAAGATCAGGCAATTGCGGTC | 2.48 |
| ATCTCTAGGTAAAGATAGTTCAGTTAATGCAAAT | 1.21 |
| ATTTCTAGGTAACCAAGTTCAGTGAATGCCGAAC | 4.22 |
| ATCTCTAGGTAAAAGTCCAGTGAATCCCGAGGAT | 0.00204 |
| CCTTACGGGTCACGAGGTTTTAGCACGACGAGCG | 5.64 |
| CAAACTAGGTCACAGAGGTCATAGTCCGTGCGTA | 8.31 |
| CGAACTAGGTCATCCAGGACAGTGACTACATTGA | 4.29 |
| ATTACAGGGTCACTAGGCCAGAGTAGGTACGAAT | 4.19 |
| GTACCAAGGTGAATCGGTCGTTGATGAGTAGGCG | -0.122 |
| TCTTGTAGATCAAAGGTTAACAAAGCCGAAGCCT | 2.09 |
| CTCGAAAGGTCGGGTGAGGTGAGTATACGGATAA | 3.18 |
| TCTGCTAGGACAGTTGGTCAGCTAACGAGCTGCC | -0.792 |

| Sequence | PBM binding z-score |
| --- | --- |
| GCTATTAGTTGAAAGGGCAAACGAATGATTCTCG | 0.622 |
| TCATATAGGTAAATGCTAGGTGGAAGTCCGATCT | 0.687 |
| ATCTCAAGGTAAAAGTTCAGTGAATCCCGAGGAT | 1.6 |
| CGTCAAAGTTCAAGGTAACGAAACAGAAAGCAGC | 3.7 |
| AACTCTAGGTAAGACTCAGTTCAGTGAAGAACGC | 0.138 |
| TACACAGGGTCAAAGGCCAGAGTACGAATGTCGA | 4.89 |
| TGAATGAGGTTATAAGTTCAGGGAACGTTGCAAA | 3.67 |
| CATACAGGGTCAACTAGGCCAGAGTAGGGACGGC | 5.1 |
| CGTCCAAGGTCAGAGAGGTCCGTGAATGCCGAGT | 4.73 |
| TCTTGTAGATCAAACAGGTTAAGAAAGCCTGAGT | 0.979 |
| CGTCCAAGGTCAGCTGGTCAGTGAAAGCGACGTG | 2.66 |
| AGAATGATGTTACCAAAGATCAGGGAAACGCTTG | -0.205 |
| AATACAGGGTCATCGGAGGCCAGAGTACGCACAG | 5.88 |
| GCGACTGGGGCAAAGCAGGTGACCATAAGGTTGG | -0.478 |
| CCGAGTAGGTTATGGGGCTTTCAGGCAACGGTGA | -0.375 |
| CCGAGTAGGTTATGGGGCACTCAGGCAACGGTGA | -0.0808 |
| AGGACGAGGGCACGCTGAGTTGATAGCAGAGTAG | 2.09 |
| ATCGAAAGGTCGACGAGGTGAGCATACACCGTTT | 5.07 |
| TTACTAAGGTGAAAGGTCGTTGATGCACGCCTTG | 3.59 |
| TCATATAGGTAATACAAGTGAAAGTCGGCATCTA | 1.24 |
